The record followed here is PubChem BioAssay AID1566 (Sanford-Burnham Center for Chemical Genomics, 2009).

Hit rate of the full screen: of about 290,000 compounds, about 1,800 (0.62%) were called active. The full list was thinned out, with actives kept by preference. A number with no mark means an inactive call. No stated cut-off is given here; in the data, active means inhibition above about 50%; inactive means the rest.

One may read the inhibition as the change of the read-out against control, counted positive when it falls.

This assay in a line: NOD2 signaling inhibitors, cell-based, luminescence, uHTS, HEK293 (AID 1566). The following applies: HEK293 NOD2/NF-kB luciferase reporter, at 4 µM, hits give high values. (In general: In a reporter assay the amount or activity of a reporter protein is the signal.)
As for `Cc1cc(C=C2C(=O)c3ccccc3C2=O)c(C)n1-c1ccccc1`, the inhibition was 5.9%.
Under `CCCN1C(=O)/C(=C/c2c(N3CCNC(=O)C3CC(=O)OCC)nc3c(C)cccn3c2=O)SC1=S` (stereo not given) stands 44.3%; under `CCOC(=O)C1CCN(c2ncnc3c2cnn3-c2ccc(OC)cc2)CC1`, 23.8%.
Under `CCOC(=O)Cc1nnc2c(Nc3ccccc3F)nc3nonc3n12` stands 55.4% (active); under `Cc1cc(=O)[nH]c(SCc2ccc(Cl)cc2Cl)n1`, 4.6%; under `O=C(O)CSCC(=O)Nc1ccc(C2CCCCC2)cc1`, 73.5% (active).
For `Cc1ccc(S(=O)(=O)NC(=O)c2cc(C)n(-c3ccccc3)c2C)cc1` the value was 13.4%.
For `CC(C)(C)NC(=O)CSc1nc2scc(-c3ccccc3)c2c(=O)[nH]1`, the inhibition is 25.9%.
For `Cc1ccc(C(=O)NC(=S)Nc2ccc(N3CCOCC3)cc2)cc1C` the value was 50.7% (active); for `CCc1c(C)sc(NC(=O)c2cc(C)on2)c1C#N`, -59.7%.
Under `C=CCn1c(C)cc(C2=NNC(=Nc3ccc(C)cc3)SC2)c1C` stands 3%; under `COC(=O)Cc1ccc(NC(=O)c2ccc(C)c(C)c2)cc1`, -48.4%; under `CCn1cc(S(=O)(=O)Nc2cc(C(=O)OC)ccc2C)cn1`, 8.3%.
Under `CC(C)(C)OC(=O)N1CCC(c2cc(=O)n3[nH]c(-c4ccc(Cl)cc4)cc3n2)CC1` stands 8%; under `C#CCOc1ccc(/C=C2/C(=O)NN(c3ccc(F)cc3)C2=O)cc1OC`, 9.7%.
As for `N/C(CC(=O)Nc1cccc(C(F)(F)F)c1)=N/O`, the inhibition is 5.4%.
For `O=C(Nc1ccc(N2CCCCCC2)cc1)c1ccccc1Cl`, the inhibition is -104%.
Under `CCOC(=O)C(=CNc1ccc(NC2=NCC(C)(C)S2)cc1)C(=O)OCC` stands 34.9%; under `COc1ccc(-c2nn(C)c(=O)c3ccccc23)cc1NC(=O)COc1ccccc1`, 31.2%.
For `O=C(CSc1nnc(-c2ccc(F)cc2)o1)Nc1ccc(S(=O)(=O)N2CCCCCC2)cc1` the value was -4.4%.
Under `CC(C)[C@H](NC(=O)OC(C)(C)C)C(=O)N/N=C/c1cccc2nccnc12` stands 10.5%.
For `CC(C)(C)NC(=O)NC(=O)COC(=O)Cc1c(Cl)cccc1Cl`, the inhibition is 1.1%.
Under `Cc1ccc(S(=O)(=O)CNC(=O)c2ccccc2)cc1` stands 1.3%; under `CC1CCN(C(=S)c2cn(Cc3ccccc3F)c3ccccc23)CC1`, 10.5%.
Take `CCOC(=O)c1sc2nc(C)nc(NCc3ccc(F)cc3)c2c1C`: the inhibition is 45.8%.
Consider `Cc1ccccc1C(=O)Oc1cc(N)n(S(=O)(=O)c2ccccc2)n1`, for which the inhibition is 5.8%.
For `Cc1ccc2nc(NC(=O)CCCC(=O)O)sc2c1` the value was 54.8% (active); for `CCOc1ccc(CN(C)CC(=O)Nc2cc(OC)c([N+](=O)[O-])cc2C)cc1`, -8%; for `O=C(CN(CC1CCCO1)C(=O)CCC(=O)Nc1ccccn1)NCC1CCCO1` (stereo not given), 4.7%.
Under `O=C(CNc1ccc2ccccc2c1)N/N=C/c1ccc([N+](=O)[O-])o1` stands -4.1%; under `O=C(CCNC(=O)c1ccco1)Nc1ccccc1N1CCOCC1`, -4.7%.
Take `CCCCn1c(=O)c(CCC(=O)OCC(=O)Nc2cccc3ccccc23)nc2ccccc21`: the inhibition is 15.7%.
Regarding `CN=c1scc(-c2ccccc2Br)n1/N=C/c1ccc[nH]1`, the inhibition was 42.5%.
For `Cn1c(=O)cc(NCCc2ccccc2)[nH]c1=O`, the inhibition is -8.7%.
For `COCCn1c(C)cc(C(=O)COc2cccnc2[N+](=O)[O-])c1C` the value was 4.6%; for `CCc1nc2ccccc2n1CC(O)COCC1CC=CCC1` (stereo not given), -7.7%; for `CC(OC(=O)C1CCN(S(=O)(=O)c2ccc(Cl)cc2)CC1)C(=O)N1CCc2ccccc21` (stereo not given), -4.3%.
As to `c1ccc(-c2ccc(-c3nc(-c4ccccn4)no3)cc2)cc1`, the inhibition was 67% (active).
Under `O=C(CCS(=O)(=O)c1ccccc1)N1CCN(c2cccc(C(F)(F)F)c2)CC1` stands 11.5%; under `Fc1ccc(NC(=S)Nc2cc(Cl)ccc2Cl)cc1`, -16.8%; under `Cc1[nH]n(-c2ccccc2)c(=O)c1-c1ccc(Cl)cc1`, -50.4%.
For the molecule `O=C1OCC2=C1C(c1ccccc1)CC(=O)N2c1ccc(F)cc1` (stereo not given), the inhibition is -3.1%.
As for `COc1cc(C(=O)Nc2sc3c(c2C(=O)O)CCC3)cc(OC)c1OC`, the inhibition was 23.1%.
Under `CC(=O)Nc1ccc(OS(=O)(=O)c2ccc(Cl)cc2)cc1` stands 12.5%; under `Cc1ccc(C)c(N2CCN(CC(=O)Nc3ccc([N+](=O)[O-])cc3C(=O)Nc3ccccc3F)CC2)c1`, -26.6%.
On to `COc1ccc(S(=O)(=O)Nc2nc3ccccc3nc2Nc2ccc3c(c2)OCO3)cc1`, for which the inhibition is 25.7%.
For `COC(=O)Cc1ccc(NC(=O)c2ccc(NC(=O)c3ccco3)cc2)cc1` the value was 0.9%; for `COC(=O)Cc1ccc(NC(=O)c2ccc(C(C)(C)C)cc2)cc1`, 70.7% (active); for `CCCCc1ccc(NC(=S)NCCc2ccc(S(N)(=O)=O)cc2)cc1`, 24.9%.
Turning to `Cc1cc(=O)[nH]c(SCC(=O)Nc2ccnc3ccccc23)n1`, the inhibition is 26.4%.
Under `Cc1ccc(C)c(N(C)C(=O)c2cc3c(=O)[nH]c4ccc(C)cc4c3s2)c1` stands -16%.
As to `COCCCN=C1NN=C(c2cc(C)n(Cc3ccccc3Cl)c2C)CS1`, the inhibition is -30.7%.
For `COc1cc(SC)ccc1C(=O)Nc1nccs1`, the inhibition was -159%.
Consider `COc1ccc(/C(C)=N/NC(=O)c2nnn(-c3nonc3N)c2-c2ccccc2)cc1`, for which the inhibition was 6.5%.
Under `C=CCn1c(-c2cccn(Cc3cccc(Cl)c3)c2=O)n[nH]c1=S` stands 12.9%; under `O=C1CCCN2N=C(SCC(=O)Nc3cccc(F)c3)SC2=N1`, -16.8%.
Turning to `CCOC(=O)C1=C2c3ccc4ccccc4c3CC(C)(C)N2C(=O)C1=O`, the inhibition was 17.7%.
For `Cc1cc(C2=NNC(=NC3CC3)SC2)c(C)n1-c1ccccc1` the value was 90.5% (active).
For `Cc1sc2ncnc(N[C@@H](CCC(=O)O)C(=O)O)c2c1C` the value was 2.8%; for `Nc1cc(=O)[nH]c(SCC(=O)Nc2cccc([N+](=O)[O-])c2)n1`, 0.5%.
